# ERp5 block: inhibitors of human ERp5; 350,000 compounds, 0.05% hits; AID 651711; inhibition, % at 9.99 µM; ERp5 insulin aggregation, absorbance 650 nm, 90 min; Q15084;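 active = mean replicate inhibition above about 25%, with every replicate also reaching it, limit read from the data, passing the limit was not always enough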
# ALR H2O2 inh: human ALR oxidase inhibition via reduced H2O2; purified ALR, DTT oxidation, H2O2 HRP-luminol luminescence; inhibition, % (concentration not given with the values); P55789; 290,000 compounds, 3.8% hits;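 active = mean replicate inhibition above about 79%, with every replicate also reaching it, limit read from the data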
# PglD inh: inhibitors of Campylobacter jejuni PglD acetyltransferase. inhibition, % at 12.5 µM. 360,000 compounds, 0.098% hits. purified PglD enzyme, DTNB colorimetric CoA detection. AID 602405; in the data active = inhibition above about 16%, passing the limit was not always enough
# PDI inh: PDI (human) enzyme inhibition; PDI insulin aggregation turbidity, A650, 90 min; inhibition, % at 10 µM; 350,000 compounds, 0.052% hits; AID 588391;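 active = mean inhibition across replicates of 30% or more, whatever share of single replicates reach that level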
# CendR NRP1 mod: alters CendR peptide binding to human NRP-1 | O14786 | inhibition, % at 25 µM | 360,000 compounds, 0.85% hits | FAM-RPARPAR peptide binding to NRP-1, fluorescence polarization;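 active = inhibition or corrected inhibition above about 18%, plus a signal ratio from 0.5 to 1.5, limit read from the data, passing the limit was not always enough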
# ARNT TACC3 PPI: disrupts binding between human ARNT and TACC3; AlphaScreen His-ARNT PAS-B/GST-TACC3 binding, luminescence; TACC3 fragment carries E629A point mutation; AID 623870; inhibition, % at 9.99 µM; 390,000 compounds, 0.66% hits; Q9Y6A5;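 active = mean inhibition of replicates at least 50% and at least half of replicates each reaching 50%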;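 note: 0% = complete ARNT plus TACC3 wells and 100% = ARNT alone without TACC3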
# ARNT Alpha ctr-1: counter-screen for ARNT/TACC3 inhibitors: AlphaScreen artifacts. AID 651705. His-ARNT PASB-GST AlphaScreen artifact counter-screen, luminescence. AC50, µM (series often up to 68 µM), for the others: top-dose activity change, negative = signal decrease. 1,200 compounds, 50% hits. shares compounds with ARNT TACC3 PPI;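 active = every separate test run was called active for a drop in luminescence, with AC50 within twice the top valid dose, actives reach about 71 µM in these data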
# ARNT Alpha ctr-2: counter-screen for ARNT-TACC3 inhibitors: AlphaScreen artifacts | Dual-tagged His-ARNT PASB-GST AlphaScreen artifact counter-screen | AC50, µM | AID 720564 | 45 compounds, 70% hits | shares compounds with ARNT TACC3 PPI;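 active = luminescence drop, with half-maximal potency fitted within twice the sample's top valid dose, cut at about 70 µM in these data; inactive = the rest, including signal moving the wrong way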
# * marks the source's active call; other numbers are inactive results; i = inactive; . = not tested or not shown; + = active, no number; [ ] = remark or other dose. This is one part of a sample in which hits are shown more often than they occur.
SMILES,ERp5 block,ALR H2O2 inh,PglD inh,PDI inh,CendR NRP1 mod,ARNT TACC3 PPI,ARNT Alpha ctr-1,others
Oc1cccc2c(-c3nn[nH]n3)ccnc12,0,20,1,-4,-4,68*,10µM*,
CC=Cc1ccc2n(c1=O)C[C@H]1[C@H](CO)[C@@H](C(=O)NC3CCC3)[C@@H]2N1S(=O)(=O)c1cn(C)cn1 (mixture of isomers),1,.,0,.,.,+,-2%[38 µM],
COCCNC(=S)Nc1ccccn1,-3,0,.,7,-2,1,.,
O=C(N/N=C1/CCS(=O)(=O)c2ccc(F)cc21)c1ccccn1,-21,.,.,5,10,52*,-5%,
COCC(=O)Nc1ccc2c(c1)C(=O)N(C)[C@H]1CC[C@@H](CC(=O)NCc3ccccc3)O[C@@H]1CO2,1,.,-1,.,.,-2,.,
CN(C)CC(=O)Nc1ccc2c(c1)[C@@H]1C[C@@H](CC(=O)NCc3cccnc3)O[C@@H](CO)[C@@H]1O2,4,.,0,.,.,-1,.,
CCOC(=O)/C(=N\Nc1cccc(C(F)(F)F)c1)N1CCOCC1,-4,49,.,0,7,-5,.,
C[C@@H]1CN([C@@H](C)CO)C(=O)c2cc(-c3cncnc3)cnc2O[C@@H]1CN(C)C(=O)Cc1cccnc1,-4,.,7,.,.,-8,.,
COc1ccccc1S(=O)(=O)N(C)C[C@H]1OCc2ccccc2-c2ccccc2C(=O)N([C@@H](C)CO)C[C@@H]1C,-1,.,-3,.,.,10,.,
Cc1ccccc1/C=C/c1nc2ccccc2c(=O)n1Cc1ccccc1,.,-2,.,-7,-7,1,.,
Cc1nc2ccccc2c(=O)n1/N=C/c1ccc(O)c(O)c1O,4,98*,-7,-1,-58,52*,-12%,
COc1ccc(C=C(C(C)=O)C(C)=O)cc1OC,.,.,0,-5,4,-6,.,
Cn1cnc(S(=O)(=O)N2C[C@@H](O)COC[C@@H]3O[C@@H](CC(=O)NCc4cc(F)cc(F)c4)CC[C@H]32)c1,4,.,4,.,.,-2,.,
C/C(=N\NC(=O)C(C)Oc1ccc([N+](=O)[O-])cc1)c1ccccn1 (centres undefined),.,-2,.,-27,-6,54*,34µM*,
O=C(CSc1ccc(-c2ccccn2)nn1)N1CCCc2ccccc21,1,-23,-4,-6,-8,59*,30µM*,
COc1ccc([Si](C)(C)[C@@H]2[C@@H](CCO)O[C@]3(C(=O)N4c5c(cc(OC)cc53)C(C)=CC4(C)C)[C@H]2C)cc1,6,.,0,.,.,52*,9µM*,
Cc1[nH][nH]c(=O)c1C(c1ccc(Br)cc1)c1c(C)[nH][nH]c1=O,1,16,1,-5,-7,11*,-2%,
CCCN1[C@@H]2c3ccc(-c4cccnc4)c(=O)n3C[C@H]1[C@H](CO)[C@H]2C(=O)NCCc1cn(C)cn1,6,.,3,.,.,1,.,
C[C@@H]1CN([C@H](C)CO)C(=O)c2cc(-c3ccccc3F)cnc2O[C@@H]1CN(C)Cc1cccc(C(=O)O)c1,14,.,0,.,.,.,.,
OC[C@@H]1[C@H](c2ccc(/C=C/c3ccccc3)cc2)[C@@H]2CN(Cc3ccncc3)CCCCN12,-1,.,6,.,.,5,.,
Cc1cc(F)ccc1NS(=O)(=O)c1cccc2nsnc12,4,6,-2,5,11,+,-3%,
Cc1ccc(C)c(Cc2c(C)nc(C)[nH]c2=O)c1,.,4,-6,2,0,-1,.,
O=S(=O)(N[C@H]1CC[C@H](CCn2cc(-c3ccccn3)nn2)O[C@@H]1CO)c1cccc(Cl)c1,0,.,5,.,.,109*,49µM*,
CC(=O)c1cccc(-c2ccc3c(=O)[nH]c(Nc4ccccc4)cc3c2)c1,14,-117,0,-58,-85,33*,-21%,
COc1cccc(CNCc2ccccn2)c1OC,.,5,-1,2,-18,61*,-5%,
SMILES,ERp5 block,ALR H2O2 inh,PglD inh,PDI inh,CendR NRP1 mod,ARNT TACC3 PPI,ARNT Alpha ctr-1,others
CCC(=O)NC(c1ccc(C)cc1)c1ccc2cccnc2c1O (centres undefined),1,-5,-1,0,2,35*,28µM*,
O=C(NCC1CCCO1)c1onc(CSc2ccc(F)cc2)c1C(=O)O (centres undefined),0,4,3,-1,2,24*,-4%,
CCOC(=O)c1sc(NC(=O)CCSC)nc1C,.,42,5,-1,-8,2,.,
Clc1ccc(SCc2cc(N3CCOCC3)nc(-c3ccccn3)n2)cc1,-9,0,.,5,-3,60*,-14%,
CC(C)Cc1nnc(NC(=O)c2cccc(S(=O)(=O)N3CCOCC3)c2)s1,3,3,0,-9,5,.,.,ARNT Alpha ctr-2=i
CCOC(=O)CCC(=O)c1c(C)oc2ccc(OC)cc12,.,-12,3,-6,1,-5,.,
Cc1csc(NC(=O)CSc2ccc(-c3ccccn3)nn2)n1,6,-7,-6,0,-12,61*,16µM*,
O=C(NC1Cc2ccccc2C1)[C@H]1N[C@H]2c3cccc(=O)n3C[C@H]2[C@@H]1CO,-6,.,2,.,.,+,-6%[38 µM],
COc1cc(OC)cc(C(=O)OCC(=O)Nc2nnc(-c3ccccc3)o2)c1,2,.,0,5,-14,5,.,
CSc1ccccc1NC(=O)CN(C)C(=O)COc1cccc2cccnc12,2,-83,-1,-3,27*,67*,69µM*,
C[C@H]1CN([C@@H](C)CO)S(=O)(=O)c2ccc(C3=CCCCC3)cc2O[C@H]1CN(C)C(=O)Nc1ccc2c(c1)OCO2,-2,.,2,.,.,35,.,
O=C(C[C@@H]1C[C@H]2c3cc(NC(=O)Nc4ccccc4F)ccc3O[C@H]2[C@H](CO)O1)NCc1cc(F)ccc1F,3,.,3,.,.,-6,.,
CC(=O)N(C)C1=C(O)c2ccccc2C(=O)C1=O,.,-15,-5,2,-5,11*,5%,
O=C(c1ccncc1)N1C[C@@H]2[C@H](c3ccccc31)[C@@H](CO)N2C(=O)c1ccccn1,-1,.,5,.,.,4,.,
Cc1ccc(/C=N/Nc2cn[nH]c(=O)n2)o1,5,-2,.,-18,12,57*,-11%,
C[C@@H]1CCCCO[C@@H](CN(C)C(=O)Nc2cccc3ccccc23)[C@H](C)CN([C@@H](C)CO)C(=O)c2cc(NS(=O)(=O)c3cn(C)cn3)ccc2O1,.,.,-3,.,.,55*,10µM*,
